Screen size: about 320,000 compounds; about 2,100 (0.66%) were called active. Inconclusive results (about 53%) are left out. The call rests on the fitted dose curve; in most records, active means well fitted inhibition curve with a large enough effect in the signal ratio, with a control signal flat (not every such curve was filed as active); inconclusive means small, poorly fitted or top-dose-only effect, or effect the other way, or a change in a side signal; inactive means flat fitted curve, though single readings scatter; the % refers to the signal ratio. The list comes from a sample in which actives are over-represented; it also holds similar structures and randomly drawn compounds.
Assay: qHTS Assay for Lipid Storage Modulators in Drosophila S3 Cells;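 on cell number change: cells counted by Cell Tracker Red CMTPX staining in the red channel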
Conditions: BODIPY lipid droplet fluorescence, 18-24 h, cells fed with added oleic acid; cell number change: measured here: cell count max response; series mostly up to 46.1 µM
In short: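 Drosophila S3 cells got compounds at several concentrations plus oleic acid (400 uM solution). Laser-scanning cytometry with 488 nm excitation read lipid droplets at 500-530 nm and cells at 575-640 nm. Percent activity was relative to 20 uM Triacsin C.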
Potency means the concentration at half of the fitted maximal effect.

| SMILES | Potency | cell number change |
| --- | --- | --- |
| Cc1ccc(C2CC(C(F)F)n3ncc(C(=O)Nc4c(C)nn(Cc5c(F)cccc5Cl)c4C)c3N2)cc1 (stereo not drawn) | inactive | 11% |
| COC(=O)c1c(NC(=O)c2ccco2)sc2c1CCC2 | inactive | 3.65% |
| O=C(NCc1cccc(C(F)(F)F)c1)C1CCCN(c2ncccn2)C1 (stereo not drawn) | inactive | 23.6% |
| Cc1ccc(CNC(=O)COC(=O)c2ccc(S(=O)(=O)NCc3ccco3)cc2)cc1 | inactive | -0.995% |
| CCn1cc(C(=O)OC)c(=O)c2ccc(C)nc21 | inactive | 4.24% |
| Cc1cc(/C(N)=N/OC(=O)Nc2ccccc2)no1 | inactive | 22.2% |
| Cc1cccc(NS(=O)(=O)c2ccc(C(=O)N3CCC3)cc2)c1C | inactive | 19.3% |
| COCCCn1c(=N)c(C(=O)NCC2CCCO2)cc2c(=O)n3cccc(C)c3nc21 (stereo not drawn) | inactive | -13.4% |
| CCC(C)[C@H](NC(=O)NCc1ccccc1Cl)C(=O)O (stereo partly drawn) | 29.1 µM (active) | -0.143% |
| COc1cc(NC(=O)c2ccccc2)ccc1NC(=O)c1cc2ccccc2o1 | inactive | -16.3% |
| O=C(CBr)Nc1c2c(nn1-c1ccccc1)CSC2 | inactive | 23.5% |
| O=C(O)c1cccc(NC(=O)C2CC(=O)N(Cc3ccccc3)C2)c1 (stereo not drawn) | 4.61 µM (active) | -0.647% |
| CCn1c(=O)cc(OCC(=O)Nc2ccc(C)cn2)c2ccccc21 | inactive | 8% |
| Cc1ccc(C(C)C)c(OCC(=O)Nc2ccc3c(c2)nc(CCN2CCCCC2)n3C)c1 | inactive |  |
| N#Cc1ccsc1NC(=O)CSc1nnc(-c2ccccc2)o1 | inactive | 20.1% |
| O=C(CCN1C(=O)/C(=C/c2ccccc2Cl)SC1=S)Nc1ccccn1 | 20.6 µM (active) | -0.66% |
| COc1cc(C(C(=O)NC(C)(C)C)N(C(=O)CNC(=O)c2cccs2)c2ccc(C(C)C)cc2)cc(OC)c1OC (stereo not drawn) | inactive | 12.2% |
| O=C(O)CCCCCCCCCC(=O)c1cccs1 | inactive | -19.9% |
| O=C(CNc1cccc(S(=O)(=O)N2CCCCCC2)c1)Nc1cccc([N+](=O)[O-])c1 | 20.6 µM (active) | 20.3% |
| CC(=O)c1sc2nsc(SCCN3CCCCC3)c2c1N | inactive | 1.58% |
| Cc1ccc2nc(/C(C#N)=C/c3ccccc3C(=O)O)[nH]c2c1 | inactive |  |
| CC(C)Oc1cccc(C(=O)N2CCCC2)c1 | inactive | 0.879% |
| COC(=O)c1sc(N)c(C(=O)OC)c1COC(=O)C12CC3CC(CC(O)(C3)C1)C2 | inactive | -15.1% |
| CCOc1ccccc1CN1CCNC(=O)C1CC(=O)NCCN1CCOC1=O (stereo not drawn) | 2.31 µM (active) | 19.4% |
| CC(=O)Nc1ccc(C(=O)N/N=C/c2cccnc2)cc1 | inactive | 0.939% |
